Screening results as filed in PubChem.
The list is not random: actives were taken first. Their share in the collection is about 10%.
NPR1 antag: Natriuretic polypeptide receptor (hNpr1) antagonism - Primary qHTS; Atrial natriuretic peptide receptor 1 (Homo sapiens), P16066; HEK293 hNpr1 GloSensor cGMP, ANP-stimulated luminescence; Potency, µM (titrated, usually from 46.3 µM), inactives show at the top dose activity change, negative = inhibition, actives largely listed as inhibitors; hit rate 1.6% among 76,000; AID 1347048, 2019; calls by dose curve; also: nearly all actives have a fitted effect of over 60% in size
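HEK293 cells stably expressing human Npr1 and cGMP GloSensor pGS-40F, loaded 2 h with 2% GloSensor reagent, given compound 30 min at room temperature. Luminescence read before and 20 min after 0.1 nM hNppA.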
NIH3T3 tox: Cytotoxic Profiling in NIH 3T3 Cell Line of Diverse Libraries Using Quantitative High-Throughput Screening; NIH 3T3 viability, CellTiter-Glo ATP luminescence, 48-72 h; Potency, µM (doses to about 96.7 µM), for inactives: at the highest dose activity change, negative = cytotoxicity, usual class: inhibitors; hit rate 4.3% among 94,000; also: nearly all actives have a fitted effect of over 55% in size
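NIH 3T3 cells at 400 cells/well received 23 nL of compound by pintool and were incubated 48 or 72 h at 37 °C. Viability was read as ATP-coupled CellTiter-Glo luminescence.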
Luciferase inh: Firefly luciferase inhibition profiling of diverse chemical library using quantitative high-throughput screening; Potency, µM (doses to about 115 µM), actives largely listed as inhibitors; Luciferin 4-monooxygenase (Photinus pyralis), P08659; AID 1347043, 2019; hit rate 2.5% among 76,000; purified P. pyralis luciferase, luminescence, biochemical; also: nearly all actives have a fitted effect of over 65% in size
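Luminescence read by CCD imaging after purified firefly luciferase (10nM final) was added to substrate buffer holding 10uM D-luciferin and 10uM ATP, pH 7.5, pre-dosed with compound.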
GPT2 inhibitor: Primary qHTS assay for inhibitors of Glutamate pyruvate transaminase 2 (GPT2) | Recombinant GPT2, coupled pyruvate oxidase/HRP Amplex Red fluorescence | hit rate 0.25% among 100,000 | Potency, µM (titrated, usually from 57.7 µM), without a hit: top-dose activity change, negative = inhibition, usual class: inhibitors; also: nearly all actives have a fitted effect of over 60% in size
Target sequence (Q8TD30 whole entry, looked up): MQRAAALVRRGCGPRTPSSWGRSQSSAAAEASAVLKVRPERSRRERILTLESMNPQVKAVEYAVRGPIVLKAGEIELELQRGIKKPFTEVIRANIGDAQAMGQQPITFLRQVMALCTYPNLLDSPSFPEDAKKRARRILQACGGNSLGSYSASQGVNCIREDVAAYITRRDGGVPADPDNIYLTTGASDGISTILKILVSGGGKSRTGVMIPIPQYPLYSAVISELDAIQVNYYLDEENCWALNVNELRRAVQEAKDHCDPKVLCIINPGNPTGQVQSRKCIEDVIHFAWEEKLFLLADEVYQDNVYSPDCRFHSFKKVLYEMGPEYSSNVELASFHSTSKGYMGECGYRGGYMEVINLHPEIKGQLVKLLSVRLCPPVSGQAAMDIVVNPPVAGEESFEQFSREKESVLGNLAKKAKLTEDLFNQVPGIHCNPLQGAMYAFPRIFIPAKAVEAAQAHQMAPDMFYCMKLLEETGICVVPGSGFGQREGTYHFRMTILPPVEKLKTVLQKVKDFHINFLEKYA
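Fluorescence read-out: pyruvate from GPT2 turnover coupled to pyruvate oxidase, HRP and Amplex Red (0.2mM ThPP, 0.2U/mL PO and HRP, 50uM Amplex final). Substrates 250uM a-KG, 2mM L-alanine; enzyme 10ng/uL; 30 min RT.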
HEK293 tox: Cytotoxic Profiling in HEK 293 Cell Line of Diverse Libraries Using Quantitative High-Throughput Screening; HEK 293 viability, ATP luminescence (CellTiter-Glo), 48-72 h; Potency, µM (highest dose often 115 µM), inactives show at the top dose activity change, negative = cytotoxicity, most hits filed as inhibitors; hit rate 6.6% among 94,000; AID 1345083, 2018; also: nearly all actives have a fitted effect of over 60% in size
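Read-out: CellTiter-Glo ATP luminescence. Cells: HEK 293, 250 cells/well. Exposure: 48 or 72 hr, 37 degree Celsius.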
Starred values were filed as active, the others as inactive; ! = a repeat was not active; [ ] = dose if it differs, or a comment. Unless noted, calls follow the shape of the dose curve; as a rule, active = well fitted curve in the direction sought with a large enough effect; inconclusive = small, poorly fitted or top-dose-only effect, or another doubt; inactive = no such curve, though single readings can be large; an effect the other way counts as inactive or inconclusive. % is scaled to controls: 0 for no effect and ±100 for the full control effect; potency is read from the fitted curve at half-maximal effect.

Screening Cc1nn2c(c1-c1ccccc1Oc1ccccc1)N(C(=O)C1CCC1)CCC2 returned NPR1 antag -5.5%[70.6 µM], NIH3T3 tox inconclusive, Luciferase inh inactive, GPT2 inhibitor -11.0%[88.5 µM] and HEK293 tox 89.1µM*.
For CNC(=O)c1cc(C2CC2)nc2c1c(C1CCN(C(=O)c3ccccc3F)CC1)nn2C the results were NIH3T3 tox 2.9% and HEK293 tox inactive.
Cn1cccc1CN1CCC2(C1)C(=O)Nc1ccccc12 (centres undefined) was read as NPR1 antag 5.6%[70.6 µM], NIH3T3 tox 100µM*, Luciferase inh inactive, GPT2 inhibitor inactive and HEK293 tox inconclusive.
For COc1cccc(CN2Cc3cc(NC(=O)c4cccc(OC)c4)ccc3OCC2=O)c1 the results were NPR1 antag -15.3%, NIH3T3 tox inconclusive, Luciferase inh inconclusive, GPT2 inhibitor 0.3% and HEK293 tox 25.1µM*.
`COc1ccc(-c2noc([C@@H]3CCCN3C(=O)c3ccc(C)nc3)n2)cc1` gave NPR1 antag -17.5%, NIH3T3 tox -28.3%, Luciferase inh inactive, GPT2 inhibitor 0.2% and HEK293 tox inconclusive.
`Cc1ccsc1C(=O)N1CCN(C(=O)c2nnn3c2COC(c2ccccc2)C3)CC1` (centres undefined) gave NPR1 antag -14.0%, NIH3T3 tox -16.8%, Luciferase inh inactive, GPT2 inhibitor -21.0% and HEK293 tox inconclusive.
Cc1nn(-c2ccc(C(C)C)cc2)c(C)c1[C@@H]1C=C[C@@H](NC(=S)NC2CCCCC2)C1 was read as NPR1 antag -14.1%, NIH3T3 tox inconclusive, Luciferase inh 10µM*, GPT2 inhibitor 2.6% and HEK293 tox inconclusive.
COc1ccc2cc(C3CN(C(=O)c4ccc(C)cc4OC)CCO3)ccc2c1 (centres undefined) was read as NPR1 antag inconclusive, NIH3T3 tox 44.7µM*, Luciferase inh 22.4µM*, GPT2 inhibitor -11.9%[11.5 µM] and HEK293 tox 22.4µM*.
CSCC(=O)N1C[C@@H](NC(=O)NC(C)C)C[C@H]1C(=O)N[C@H](Cc1c[nH]c2ccccc12)C(N)=O was read as NPR1 antag -2.6%, NIH3T3 tox -8.3%, Luciferase inh inactive, GPT2 inhibitor inactive and HEK293 tox -4.5%.
`COc1ccc(-c2ccc(C(=O)N3CCCCC3)cc2)nn1` gave NIH3T3 tox 28.2µM* and HEK293 tox inconclusive.
For CC(C)n1nc(OC(C)(C)C(=O)Nc2cccnc2)c2cc(CN3CCOCC3)ccc21 the results were NPR1 antag 5.4%[70.6 µM], NIH3T3 tox 28.2µM*, Luciferase inh inactive, GPT2 inhibitor inactive and HEK293 tox -25.6%[172 µM].
For O=C1Nc2ccccc2CN(Cc2ccc(Cl)cc2)C12CCNC2 (centres undefined) the results were NIH3T3 tox inconclusive, GPT2 inhibitor 4.7% and HEK293 tox 50.1µM*.
Screening Cn1ncc2c(C(=O)NCc3cccc(F)c3)cc(-c3ccc(Cl)cc3)nc21 returned NIH3T3 tox inconclusive, GPT2 inhibitor inactive and HEK293 tox 44.7µM*.
`COc1ccc(NC(=O)N2CCc3c(C(=O)NCCCN(C)C)cccc32)cc1` gave NPR1 antag -1.3%, NIH3T3 tox -4.7%, Luciferase inh 35.5µM*, GPT2 inhibitor -3.0% and HEK293 tox -7.3%.
CC(c1ccc(-c2ccc(N3CCN(C)CC3)nn2)cc1)N1CCCCC1 (centres undefined) was read as NPR1 antag 8.8%, NIH3T3 tox -4.8%, Luciferase inh inactive, GPT2 inhibitor -9.4% and HEK293 tox inconclusive.
For O=C(OCc1ccccc1)N1CCOCC12CCN(Cc1nccs1)CC2 the results were NPR1 antag inconclusive, NIH3T3 tox inconclusive, Luciferase inh inactive, GPT2 inhibitor inactive and HEK293 tox inconclusive.
For O=C(C[C@@H]1CCNC[C@@H]1Cc1cc(-c2ccc(F)cc2)on1)N1CCC(Cc2ccccc2)CC1 the results were NPR1 antag 0.8%, NIH3T3 tox 20µM*, Luciferase inh inactive, GPT2 inhibitor -2.7% and HEK293 tox 31.6µM*.
For CCC(CC)N1CC(Oc2cccc(C(=O)NCC3CC3)c2)C1 the results were NPR1 antag 9.2%, NIH3T3 tox -8.2%, Luciferase inh inactive, GPT2 inhibitor inactive and HEK293 tox -14.0%.
Screening Cc1ccc(C(=O)N2CCCC(C(=O)N3CCCC(c4nc5ncccc5[nH]4)C3)C2)cc1 (centres undefined) returned NIH3T3 tox -5.0%, GPT2 inhibitor inactive and HEK293 tox -8.7%.
O=C(Cc1cccc(Cl)c1)N1CCC(n2cnnc2C2CC2)CC1 was read as NPR1 antag 2.0%, NIH3T3 tox 4.4%, Luciferase inh inactive, GPT2 inhibitor inactive and HEK293 tox 8.3%.
For CCCNC(=O)NC[C@@H]1C=C(C)[C@H](Cc2nc3nc(OC)ccc3[nH]2)C[C@H]1C(C)C the results were NPR1 antag -19.4%[70.6 µM], NIH3T3 tox 89.1µM*, Luciferase inh inactive, GPT2 inhibitor -12.4%[88.5 µM] and HEK293 tox 63.1µM*.
Screening COc1ccc(-c2noc(CC3CCN(C(=O)c4cc(OC)cc(OC)c4)CC3)n2)cc1 returned NPR1 antag inconclusive, NIH3T3 tox inconclusive, Luciferase inh inactive, GPT2 inhibitor inactive and HEK293 tox 35.5µM*.
COc1ccc(-c2cnc([C@@H]3COCCN3Cc3ccccc3)[nH]2)cc1 was read as NPR1 antag -22.3%[70.6 µM], NIH3T3 tox inconclusive, Luciferase inh inactive, GPT2 inhibitor inactive and HEK293 tox inconclusive.
CC(C)(C)c1ccnc(N[C@H]2CO[C@H]3[C@@H]2OC[C@@H]3NC(=O)CCCC(=O)O)n1 was read as NPR1 antag -3.2%[70.6 µM], NIH3T3 tox 1.3%[174 µM], Luciferase inh inactive, GPT2 inhibitor inactive and HEK293 tox -2.0%[172 µM].
`CCCCNC(=O)c1cccc2c1CCN2C(=O)c1ccc(F)cc1` gave NPR1 antag 4.9%, NIH3T3 tox -22.9%, Luciferase inh inactive, GPT2 inhibitor inactive and HEK293 tox inconclusive.
O=C(C1CCCN1C(=O)c1ccccc1)N1CCC(N2Cc3cccn3C2=O)CC1 (centres undefined) was read as NIH3T3 tox 1.0%, GPT2 inhibitor -0.1% and HEK293 tox -1.8%.
